# Measurements reported in the supplement of paper PMC10849652.
# Targets with a hit are over-represented here; the source holds about 8,800 in all. About 0.5% of all pairs of compound and target were hits. A number with no mark means an inactive call.
# Experiments:
# Test in all cases: log2 fold change, soluble protein after heating vs DMSO (PISA); higher = thermal stabilisation; K562 lysate, 10 uM; active = over 0.2 and 3.5 SD of the protein, either way, in both replicates (recomputed)
# [1] = compound: C1=CC=C(C=C1)[C@H](COC2=CC3=C(C=C2)NC(=O)N3)NC(=O)C4=CC=CN(C4=O)CC5=CC(=C(C=C5)F)F
# Method in brief: (§1)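 K562 pellets were dounce-homogenised in PBS pH 7.4 containing 1 mM MgCl2, and the crude extract, at 1 mg/mL protein, was exposed to 10 μM compound for 30 min. Aliquots were heated for 3 min across 48°C-58°C, pooled, brought to 0.5% NP-40 at 4°C and spun at 21,000xg for 90 min, with the supernatant taken as soluble protein. TMTpro 16plex LC-MS/MS with equalised channel sums quantified that protein. Values are log-two fold changes in thermal stability relative to solvent controls, taken from duplicates.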
# [2] = compound: CC1=C(SC2=C1C(=N[C@H](C3=NN=C(N32)C)CC(=O)N)C4=CC=C(C=C4)Cl)C
# Method in brief: as §1
# [3] = compound: CC1=C2C(=CC=C1)N=C(N(C2=O)C3=CC=CC=C3C)CN4C=NC5=C(N=CN=C54)N
# Method in brief: as §1
# [4] = compound: Cc1sc2c(c1C)C(c1ccc(Cl)cc1)=N[C@@H](CC(=O)OC(C)(C)C)c1nnc(C)n1-2
# Method in brief: as §1
# [5] = compound: c1ccc([C@@H]2C[C@H]2NC2CCNCC2)cc1
# Method in brief: as §1
# Chain of UniProt Q9Y2V2 (Q9Y2V2 whole entry, looked up): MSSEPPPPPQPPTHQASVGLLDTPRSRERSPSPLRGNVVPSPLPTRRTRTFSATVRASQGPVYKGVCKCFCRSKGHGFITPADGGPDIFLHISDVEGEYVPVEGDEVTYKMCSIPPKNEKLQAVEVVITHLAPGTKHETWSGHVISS
# Chain of UniProt Q9NQS1 (Q9NQS1 whole entry, looked up): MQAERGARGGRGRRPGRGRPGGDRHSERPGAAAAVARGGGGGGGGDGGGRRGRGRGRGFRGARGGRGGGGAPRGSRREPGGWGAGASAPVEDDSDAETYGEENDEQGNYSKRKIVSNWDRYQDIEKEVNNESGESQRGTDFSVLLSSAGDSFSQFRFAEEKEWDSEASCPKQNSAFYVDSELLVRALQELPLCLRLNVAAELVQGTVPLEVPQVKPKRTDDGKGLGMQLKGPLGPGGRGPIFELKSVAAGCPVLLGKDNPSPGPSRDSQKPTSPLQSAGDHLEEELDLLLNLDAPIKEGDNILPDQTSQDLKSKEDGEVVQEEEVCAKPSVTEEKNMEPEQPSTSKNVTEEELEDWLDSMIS
# Chain of UniProt Q9BV29 (Q9BV29 whole entry, looked up): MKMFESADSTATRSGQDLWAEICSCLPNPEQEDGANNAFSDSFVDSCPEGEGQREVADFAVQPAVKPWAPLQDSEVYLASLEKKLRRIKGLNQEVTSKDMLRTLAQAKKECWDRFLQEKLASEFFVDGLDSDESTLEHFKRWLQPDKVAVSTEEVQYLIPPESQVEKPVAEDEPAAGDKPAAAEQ
# Chain of UniProt P55212 (P55212 whole entry, looked up): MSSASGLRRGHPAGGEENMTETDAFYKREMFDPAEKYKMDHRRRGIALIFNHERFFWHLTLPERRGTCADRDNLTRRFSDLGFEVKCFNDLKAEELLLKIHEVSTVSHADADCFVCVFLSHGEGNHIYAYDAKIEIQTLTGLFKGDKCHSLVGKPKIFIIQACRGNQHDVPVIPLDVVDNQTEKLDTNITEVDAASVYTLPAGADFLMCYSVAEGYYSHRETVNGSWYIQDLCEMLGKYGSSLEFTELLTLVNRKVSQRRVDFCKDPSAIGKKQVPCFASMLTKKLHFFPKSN
# Chain of UniProt Q8N5S9 (Q8N5S9 whole entry, looked up): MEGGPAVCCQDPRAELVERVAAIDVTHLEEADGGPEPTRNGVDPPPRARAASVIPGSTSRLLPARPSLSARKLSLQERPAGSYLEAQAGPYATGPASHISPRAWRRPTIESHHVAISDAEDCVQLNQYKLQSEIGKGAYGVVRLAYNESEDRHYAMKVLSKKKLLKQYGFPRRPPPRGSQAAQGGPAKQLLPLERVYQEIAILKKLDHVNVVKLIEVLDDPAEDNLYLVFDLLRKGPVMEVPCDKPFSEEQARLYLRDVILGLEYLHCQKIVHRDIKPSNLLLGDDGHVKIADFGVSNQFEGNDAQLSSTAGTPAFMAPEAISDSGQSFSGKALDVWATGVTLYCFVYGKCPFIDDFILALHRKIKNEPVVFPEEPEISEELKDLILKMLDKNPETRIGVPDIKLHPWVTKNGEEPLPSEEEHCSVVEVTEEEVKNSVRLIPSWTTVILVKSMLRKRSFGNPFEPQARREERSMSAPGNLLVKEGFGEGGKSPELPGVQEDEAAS
# Chain of UniProt P24863 (P24863 whole entry, looked up): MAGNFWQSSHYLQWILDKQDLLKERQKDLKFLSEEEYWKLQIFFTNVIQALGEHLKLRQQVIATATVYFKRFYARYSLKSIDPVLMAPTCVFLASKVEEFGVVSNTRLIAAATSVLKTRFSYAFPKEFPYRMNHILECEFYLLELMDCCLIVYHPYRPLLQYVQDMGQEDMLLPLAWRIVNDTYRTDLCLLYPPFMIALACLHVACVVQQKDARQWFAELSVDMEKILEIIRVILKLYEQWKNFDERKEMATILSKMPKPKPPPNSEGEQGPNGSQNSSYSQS
# Chain of UniProt Q9NXV6 (Q9NXV6 whole entry, looked up): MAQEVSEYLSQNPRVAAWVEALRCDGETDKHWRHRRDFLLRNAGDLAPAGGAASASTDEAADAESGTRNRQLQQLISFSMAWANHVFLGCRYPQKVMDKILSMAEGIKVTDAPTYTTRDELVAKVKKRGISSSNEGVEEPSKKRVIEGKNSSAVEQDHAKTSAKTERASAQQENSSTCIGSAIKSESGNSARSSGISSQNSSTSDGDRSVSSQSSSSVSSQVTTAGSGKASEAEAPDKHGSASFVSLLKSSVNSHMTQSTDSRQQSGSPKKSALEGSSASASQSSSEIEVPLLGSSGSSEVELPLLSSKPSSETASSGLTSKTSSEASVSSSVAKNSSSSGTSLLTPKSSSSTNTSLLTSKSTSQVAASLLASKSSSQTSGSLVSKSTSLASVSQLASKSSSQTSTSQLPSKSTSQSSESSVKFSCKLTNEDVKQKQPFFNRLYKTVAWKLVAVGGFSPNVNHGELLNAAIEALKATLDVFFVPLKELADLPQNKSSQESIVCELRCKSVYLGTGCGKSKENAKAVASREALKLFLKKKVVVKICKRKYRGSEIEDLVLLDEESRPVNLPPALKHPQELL
# Chain of UniProt P15313 (P15313 whole entry, looked up): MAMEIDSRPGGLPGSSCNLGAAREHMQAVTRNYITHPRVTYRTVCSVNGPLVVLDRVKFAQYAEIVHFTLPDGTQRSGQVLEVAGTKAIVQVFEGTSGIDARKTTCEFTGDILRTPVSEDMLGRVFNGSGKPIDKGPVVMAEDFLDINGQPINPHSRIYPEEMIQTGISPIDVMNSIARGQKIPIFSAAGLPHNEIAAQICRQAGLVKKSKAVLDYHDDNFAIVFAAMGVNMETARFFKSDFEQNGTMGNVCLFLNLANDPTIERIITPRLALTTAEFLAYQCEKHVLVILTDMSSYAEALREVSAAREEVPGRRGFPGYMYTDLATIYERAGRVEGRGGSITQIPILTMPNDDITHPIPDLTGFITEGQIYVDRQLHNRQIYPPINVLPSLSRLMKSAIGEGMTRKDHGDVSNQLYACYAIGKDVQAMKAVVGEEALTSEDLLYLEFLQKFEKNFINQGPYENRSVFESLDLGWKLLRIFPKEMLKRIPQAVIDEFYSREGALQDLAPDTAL
# Chain of UniProt Q8WUX2 (Q8WUX2 whole entry, looked up): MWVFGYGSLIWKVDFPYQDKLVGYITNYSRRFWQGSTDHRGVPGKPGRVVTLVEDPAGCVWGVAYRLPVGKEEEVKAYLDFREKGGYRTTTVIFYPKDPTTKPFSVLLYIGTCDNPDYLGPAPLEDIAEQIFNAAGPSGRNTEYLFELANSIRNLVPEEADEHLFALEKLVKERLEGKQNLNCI
# Chain of UniProt P42574 (P42574 whole entry, looked up): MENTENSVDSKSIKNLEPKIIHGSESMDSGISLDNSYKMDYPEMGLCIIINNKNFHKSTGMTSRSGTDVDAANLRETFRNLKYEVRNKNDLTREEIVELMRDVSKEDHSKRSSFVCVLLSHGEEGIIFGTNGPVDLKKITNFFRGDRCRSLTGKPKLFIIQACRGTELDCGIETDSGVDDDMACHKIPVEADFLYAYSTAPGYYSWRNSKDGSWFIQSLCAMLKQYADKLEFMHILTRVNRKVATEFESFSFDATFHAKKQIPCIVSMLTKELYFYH
# Chain of UniProt O75419 (O75419 whole entry, looked up): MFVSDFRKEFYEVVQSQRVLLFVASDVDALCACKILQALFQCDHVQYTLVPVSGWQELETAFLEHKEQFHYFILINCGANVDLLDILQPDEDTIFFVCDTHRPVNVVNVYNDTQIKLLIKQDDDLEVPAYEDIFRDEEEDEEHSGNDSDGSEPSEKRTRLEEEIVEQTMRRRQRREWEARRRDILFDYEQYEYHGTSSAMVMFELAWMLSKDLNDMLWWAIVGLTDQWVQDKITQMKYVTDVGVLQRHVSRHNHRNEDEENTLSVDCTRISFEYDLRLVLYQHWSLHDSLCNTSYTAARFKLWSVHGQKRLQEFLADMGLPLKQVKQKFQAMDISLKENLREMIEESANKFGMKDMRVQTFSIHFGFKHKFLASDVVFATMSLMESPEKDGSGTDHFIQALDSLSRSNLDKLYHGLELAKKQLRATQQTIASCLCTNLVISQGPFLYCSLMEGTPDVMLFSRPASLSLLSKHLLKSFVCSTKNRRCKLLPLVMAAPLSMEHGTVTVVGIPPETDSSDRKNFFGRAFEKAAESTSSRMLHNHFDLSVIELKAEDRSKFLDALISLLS
# Chain of UniProt Q9BUK0 (Q9BUK0 whole entry, looked up): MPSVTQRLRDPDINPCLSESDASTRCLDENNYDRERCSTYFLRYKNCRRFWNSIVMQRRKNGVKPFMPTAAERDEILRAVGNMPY
# Chain of UniProt P45973 (P45973 whole entry, looked up): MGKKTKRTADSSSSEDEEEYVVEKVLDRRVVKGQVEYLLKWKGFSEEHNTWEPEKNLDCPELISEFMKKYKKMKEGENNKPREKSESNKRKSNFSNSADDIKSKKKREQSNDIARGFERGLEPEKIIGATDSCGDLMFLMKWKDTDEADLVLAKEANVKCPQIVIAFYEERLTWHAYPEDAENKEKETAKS
# Chain of UniProt P06493 (P06493 whole entry, looked up): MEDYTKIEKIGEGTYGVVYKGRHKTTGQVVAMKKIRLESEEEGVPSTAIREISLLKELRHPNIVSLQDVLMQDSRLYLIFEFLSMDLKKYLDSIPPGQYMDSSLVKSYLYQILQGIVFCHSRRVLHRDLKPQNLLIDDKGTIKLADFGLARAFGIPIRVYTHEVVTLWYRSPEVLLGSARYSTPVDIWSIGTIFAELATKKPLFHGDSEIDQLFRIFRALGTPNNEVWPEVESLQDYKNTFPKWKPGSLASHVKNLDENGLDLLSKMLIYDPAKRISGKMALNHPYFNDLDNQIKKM
# Chain of UniProt Q9HB09 (Q9HB09 whole entry, looked up): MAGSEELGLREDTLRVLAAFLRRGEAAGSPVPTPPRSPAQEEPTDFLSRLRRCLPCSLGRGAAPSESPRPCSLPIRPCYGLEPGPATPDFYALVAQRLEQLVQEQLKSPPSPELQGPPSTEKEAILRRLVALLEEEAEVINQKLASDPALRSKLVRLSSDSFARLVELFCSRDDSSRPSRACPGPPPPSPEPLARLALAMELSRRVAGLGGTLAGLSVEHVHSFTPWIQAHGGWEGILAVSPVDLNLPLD
Target,log2 fold change [1],log2 fold change [2],log2 fold change [3],log2 fold change [4],log2 fold change [5]
CASP6 (UniProt P55212),0.004,0.011,0.015,0.009,-0.005
BPHL (UniProt Q86WA6),0.284,0.038,-0.028,0.158,0.014
CAMKK1 isoform 2 (UniProt Q8N5S9),0.006,0.03,0.011,0.071,-0.103
CDKN2AIP (UniProt Q9NXV6),0.01,0.024,0.027,-0.041,-0.013
CCNA2 (UniProt P20248),0.013,-0.006,-0.003,-0.021,-0.068
CALM2 (UniProt P0DP24),-0.07,-0.177,0.009,-0.088,-0.001
CAMK1 (UniProt Q14012),0.096,0.014,-0.007,0.026,-0.047
CARHSP1 (UniProt Q9Y2V2),-0.031,0.027,0.019,-0.053,0.005
BUB1B isoform 3 (UniProt O60566),-0.013,-0.005,0.027,-0.003,0.02
CDK1 (UniProt P06493),0.037,-0.009,0.042,0.021,0.018
CCNB2 (UniProt O95067),-0.005,0.026,0.047,0.048,0.033
BNIP1 (UniProt Q12981),0.021,-0.051,0.001,0.018,0.149
CHCHD7 isoform 4 (UniProt Q9BUK0),0.08,-0.052,0.074,-0.071,-0.22
CCDC186 (UniProt Q7Z3E2),0.031,0.085,0.055,-0.016,0.105
CASP3 (UniProt P42574),0.051,-0.011,0.039,0.051,0.103
CCNC (UniProt P24863),0.045,-0.09,-0.035,-0.036,-0.129
CDC45 isoform 3 (UniProt O75419),0.076,-0.01,0,-0.018,0.026

Target,log2 fold change [1],log2 fold change [2],log2 fold change [3],log2 fold change [4],log2 fold change [5]
CCDC32 isoform 2 (UniProt Q9BV29),-0.132,-0.103,-0.058,0.015,-0.109
CBX5 (UniProt P45973),0.04,-0.002,-0.038,0.031,-0.135
C19orf54 (UniProt Q5BKX5),0.04,0.102,-0.007,0.033,0.043
CHAC2 (UniProt Q8WUX2),0.079,0.005,0.028,-0.025,0.344 (active)
CELF2 isoform 3 (UniProt O95319),-0.009,-0.012,0.005,0.012,0.08
ATP13A1 (UniProt Q9HD20),0.006,-0.001,0.079,0.064,0.03
CHD1L (UniProt Q86WJ1),-0.012,0.036,0.037,-0.009,0.052
ATE1 isoform 2 (UniProt O95260),-0.015,-0.008,-0.004,0.009,-0.087
BRD2 isoform 2 (UniProt P25440),0.024,1.06 (active),0.081,0.644 (active),0.071
CDC7 (UniProt O00311),-0.063,0.084,0.019,0.003,0.008
BRD4 (UniProt O60885),0.022,0.868 (active),0.003,0.415 (active),-0.015
BCL2L12 (UniProt Q9HB09),0.162,0.119,0.035,-0.011,-0.044
ATR (UniProt Q13535),-0.061,-0.036,-0.04,0.003,-0.095
ATXN2 (UniProt F8WB05),-0.17,0.212,0.146,0.004,0.022
ATP6V1B1 (UniProt P15313),0.023,0.004,0.004,-0.023,-0.157
AVEN (UniProt Q9NQS1),0.205,0.025,0.003,0.013,-0.058
